Rows were chosen to be rich in hits. Some 1.7% of all compounds tested hit in one or more screens of this group.
USP1 inh: blocks the human USP1/UAF1 deubiquitinase complex; recombinant USP1/UAF1, Ub-Rhodamine cleavage fluorescence; O94782; actives 0.23% (n = 390,000); Potency, µM (titrated, usually from 57.1 µM), for inactives: top-dose activity change, negative = inhibition, actives largely listed as inhibitors; active = well fitted inhibition curve with a large enough effect; inconclusive = small, poorly fitted or top-dose-only effect; inactive = no such curve, though single readings can be large or run the other way; note: potency is the fitted concentration of half-maximal effect; nearly all actives have a fitted effect of over 60% in size
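In this screen, compounds sit with the deubiquitinase complex (1nM) for 15 min at room temperature before Ub-Rho is added at 150nM final. Fluorescence rise is then followed for 6 reads every 60 seconds.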
Giardia killer: Giardia lamblia killing. AID 540267. Giardia lamblia trophozoite viability. actives 0.15% (n = 340,000). activity change, % at 7.66 µM, hits read low; in the data active = activity change below about -80%; inconclusive = between about -30% and that limit;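 note: parasites exposed to compound for two days anaerobically before the ATP read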
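Luminescent ATP signal served as the viability read-out, measured 15-30 min after adding ATP detection reagent to trophozoites that had been incubated with compounds for 48 hrs at 37 deg C anaerobically at 100 cells/well.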
KCNH2 3.1 block: blocks the human KCNH2 3.1 channel isoform. U2OS KCNH2 3.1, thallium flux FluxOr; hits give low values. activity change, % (tested at about 1.8 µM). actives 0.95% (n = 340,000);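 active = maximum activity change below -70%; inconclusive = maximum activity change from -70% to -50%; inactive = maximum activity change above -50%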;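 note: thallium influx rate constant from kinetic fluorescence after stimulation buffer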
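Kinetic fluorescence (2 min after stimulation buffer) measures Tl+ influx through KCNH2 3.1 expressed by viral transduction in U2OS cells; the rate constant is normalized against DMSO controls serving as positive and negative references.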
FBPA coupling cs: coupling enzyme interference in Giardia aldolase counter-screen; coupling enzyme system counterscreen, AmpLite Red fluorescence; activity change, negative = inhibition, % at 58.2 µM, hits read low; actives 0.67% (n = 290,000); in the data active = activity change below about -30%
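Counterscreen of the coupled detection system alone, without aldolase: glyceraldehyde-3-phosphate coupling enzymes plus AmpLite Red readout. Compounds at 57.5 uM final, 10 min RT preincubation, 20 min RT reaction, fluorescence 525/598 nm.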
KCNH2 WT inh: KCNH2 (human, wildtype) channel inhibition | actives 0.37% (n = 340,000) | Q12809 | activity change, % at 1.84 µM | U2OS, BacMam KCNH2, thallium flux FluxOr; hits give low values;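 active = maximum activity change below -70%; inconclusive = maximum activity change between -70% and -50%; inactive = maximum activity change above -50%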
Target sequence (Q12809 whole entry, looked up): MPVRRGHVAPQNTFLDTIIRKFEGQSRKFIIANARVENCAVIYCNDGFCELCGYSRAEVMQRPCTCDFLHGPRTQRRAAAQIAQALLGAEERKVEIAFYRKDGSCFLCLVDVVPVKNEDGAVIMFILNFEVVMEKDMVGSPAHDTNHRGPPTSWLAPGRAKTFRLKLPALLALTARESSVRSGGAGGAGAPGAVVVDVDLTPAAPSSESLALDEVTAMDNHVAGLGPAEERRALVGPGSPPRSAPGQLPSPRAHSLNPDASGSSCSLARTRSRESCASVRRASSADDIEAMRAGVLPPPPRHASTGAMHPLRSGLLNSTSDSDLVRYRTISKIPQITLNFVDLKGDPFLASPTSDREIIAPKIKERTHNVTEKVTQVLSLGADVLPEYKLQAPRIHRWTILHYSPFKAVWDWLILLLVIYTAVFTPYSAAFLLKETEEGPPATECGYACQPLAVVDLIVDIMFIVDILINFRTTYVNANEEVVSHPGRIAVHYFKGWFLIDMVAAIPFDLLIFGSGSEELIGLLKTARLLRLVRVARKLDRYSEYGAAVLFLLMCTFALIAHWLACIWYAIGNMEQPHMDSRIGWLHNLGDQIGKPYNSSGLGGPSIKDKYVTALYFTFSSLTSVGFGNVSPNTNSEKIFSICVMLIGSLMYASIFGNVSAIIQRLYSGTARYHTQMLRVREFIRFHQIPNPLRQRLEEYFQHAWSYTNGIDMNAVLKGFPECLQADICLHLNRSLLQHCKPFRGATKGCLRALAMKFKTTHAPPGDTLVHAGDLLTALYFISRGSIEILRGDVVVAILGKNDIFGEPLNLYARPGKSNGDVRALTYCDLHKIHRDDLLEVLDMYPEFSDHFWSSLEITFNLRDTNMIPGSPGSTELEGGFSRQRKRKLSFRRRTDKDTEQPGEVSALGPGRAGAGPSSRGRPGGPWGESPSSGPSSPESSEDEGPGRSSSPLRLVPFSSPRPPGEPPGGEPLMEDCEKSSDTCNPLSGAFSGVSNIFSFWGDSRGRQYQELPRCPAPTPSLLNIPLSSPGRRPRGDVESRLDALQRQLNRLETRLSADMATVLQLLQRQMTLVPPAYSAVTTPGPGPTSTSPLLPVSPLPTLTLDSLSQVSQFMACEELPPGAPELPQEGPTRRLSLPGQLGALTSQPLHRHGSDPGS
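U2OS cells transduced with wild-type KCNH2 virus are loaded with FluxOr dye for 45 min, and thallium flux is measured in kinetic reads before and after stimulation buffer. Rate constants are normalized to DMSO controls.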
* hit, by the source's call; ? = inconclusive; . = not tested or not shown. % is set by controls: 0 for no effect and ±100 for the full control effect.

SMILES	USP1 inh	Giardia killer	KCNH2 3.1 block	FBPA coupling cs	KCNH2 WT inh
O=C(Cc1ccc(-n2cccc2)cc1)NCc1cccs1	0%	-7	-89*	-1	-10
COc1ccc(NC(=O)CCS(=O)(=O)c2nc(-c3cccs3)cc(C(F)(F)F)n2)cc1OC	-26%	.	.	.	.
O=C(CN1C(=O)c2ccccc2C1=O)NC1CCS(=O)(=O)C1 (configuration not stated)	?	.	-85*	.	3
COc1ccc(CN2CCC(C(=O)N(C)CCc3ccc(OC)c(OC)c3)CC2)c(OC)c1	-1%	-2	-13	0	19
COc1ccc(-c2cccc(NS(=O)(=O)c3cccs3)c2)nn1	-15%	.	.	.	.
CC(C)c1ccc(CN2CCC(n3nccc3NC(=O)C3CCCC3)CC2)cc1	?	.	-72*	.	7
Cc1cccc2sc(N(CCN(C)C)C(=O)c3ccc4c(c3)OCCO4)nc12	-18%	.	.	.	.
COc1ccc(OC)c2[nH]c(=O)c(CCNS(=O)(=O)c3ccc(C)cc3)cc12	-18%	-8	-7	-30*	3
CCOc1ccc(NC(=O)Nc2ccc(Cc3ccncc3)cc2)cc1	-18%	-16	0	3	1
COCCn1c(SCC(=O)Nc2nnc(C)s2)nnc1-c1cc2ccccc2cc1O	-3%	-1	-2	-44*	-3
Cc1cccc(N2CCN(S(=O)(=O)c3cc(C(=O)Nc4ccccc4Cl)ccc3F)CC2)c1C	-8%	.	.	.	.
Cc1ccc(-c2cnc(NCc3c(F)cccc3Cl)n2C)cc1	-27%	.	.	.	.
CCCCCCC(=O)Nc1c2c(nc3ccccc13)N(C)CC2	-2%	3	-95*	3	-101*
CC1CCN(c2ccc(-c3nc(-c4ccccc4)no3)cc2[N+](=O)[O-])CC1	6%	7	.	.	.
COCCn1c(-c2ccc(Br)cc2)csc1=Nc1cccnc1	-21%	-18	-79*	3	-8
C=CCOc1c(Cl)cc(CNc2ccc(N(C)C)cc2)cc1OC	?	13	15	-79*	19
CSc1cccc(NC(=S)N(Cc2ccc(C)cc2)Cc2cccnc2)c1	-11%	19	-89*	-5	9
Cc1cc2cc(CN(Cc3ccc4c(c3)OCO4)C(=O)c3cnccn3)c3nnnn3c2cc1C	-3%	-18	-4	-1	-7
Cc1cc(C(=O)N/N=C/c2ccc(C)s2)n[nH]1	-22%	-21	5	0	6
CCOc1ccc(NC(=S)Nc2cccc3cnccc23)cc1	-15%	-4	3	-45*	-3
C/C=C/OC(=O)NC(c1ccccc1)[C@]1(C(C)=O)CCOC1=O (some centres not stated)	.	.	.	0	.
CN1c2ccccc2N(C)C1(C)c1ccccc1	?	1	-8	-1	-2
CC(Oc1ccccc1)C(=O)Nc1nnc(S(=O)(=O)N2CCCCC2)s1 (configuration not stated)	-6%	-84*	14	8	3
Cc1cccc(-n2c(-c3ccccc3)cn3c4c(=O)[nH]c(=O)n(C)c4nc23)c1	-24%	.	.	.	.
CCOc1ccc(N(CC(=O)NCCSc2ccccn2)S(=O)(=O)c2ccc(Cl)cc2)cc1	-19%	-1	-1	-1	6
SMILES	USP1 inh	Giardia killer	KCNH2 3.1 block	FBPA coupling cs	KCNH2 WT inh
CN1CCN(Cc2ccc(Sc3ccc(Cl)cc3)c([N+](=O)[O-])c2)CC1	7%	4	-90*	1	-96*
Cc1cc2nc3c(=O)n(CCc4ccccc4)c(=O)[nH]c3nc2cc1N	18µM*	-7	13	-22	3
CCOc1ccc(-c2cc3c(=O)n(CC(=O)NCc4ccc(C)cc4)ccn3n2)cc1	-16%	.	.	.	.
CCOC(=O)c1c(NC(=O)c2ccc(S(=O)(=O)N(CCOC)CCOC)cc2)sc2c1CC(C)(C)NC2(C)C	-18%	.	.	.	.
CN1C[C@@H]2C(c3ccccc3)C3(c4ccc(C#N)cc4)CC2(C3)[C@H]1c1ccccc1 (some centres not stated)	-7%	?	-112*	1	-45
Cc1cc(NC(=O)CN2C(=O)NC3(CCCCC3)C2=O)ccc1N1CCCC1	-5%	2	-5	.	11
COc1c(C)cc(S(=O)(=O)N2CCCC2)c(C)c1C	-3%	2	-13	-4	1
CCOc1cc(N2CCOCC2)c(OCC)cc1NC(=O)CSc1ncn[nH]1	-3%	0	-9	-36*	-6
Cc1ccc(S(=O)(=O)CCC(=O)N2CCN(c3ccc([N+](=O)[O-])cc3)CC2)cc1	4%	1	-77*	0	-37
c1ccc(Oc2ccc(-c3ccnc4nc(N5CCOCC5)nn34)cc2)cc1	-11%	0	-118*	0	-10
CC1(C)OC(=O)C2(Cc3ccc(Cl)cc3N3CCCCC32)C(=O)O1 (configuration not stated)	.	8	.	.	.
CCc1ccccc1OCCCOc1ccc(OC)cc1	-4%	-9	-99*	-2	-1
Cc1cccc(C(=O)NCCNC(=O)c2cccc(C)c2)c1	-16%	17	.	3	-264*
O=C(NCCN1CCOCC1)c1cc(-c2ccccc2)on1	-6%	-3	6	-4	-2
CN(C)S(=O)(=O)c1cccc(NC(=O)COC(=O)CCC(=O)c2cccs2)c1	?	-11	0	0	8
Cc1ccc2cc(CN(Cc3ccco3)C(=S)NCC3CCCO3)c(=O)[nH]c2c1C (configuration not stated)	-8%	4	-82*	0	-1
CCOC(=O)c1c(C)[nH]c(C2=NNC(=Nc3ccccc3)SC2)c1C	?	-8	1	-38*	-3
CC1CC=CC2C1C(=O)N(Cc1ccccc1)C2c1ccc(F)c(-c2ccc(N(C)C)cc2)c1 (configuration not stated)	.	-15	.	-4	.
CCOC(=O)C1(CCOc2ccccc2)CCN(Cc2ccc(-n3cccn3)cc2)CC1	-1%	46	-108*	1	-130*
O=C1NC2(c3ccccc3)NC(=O)NC2(c2ccccc2)N1 (configuration not stated)	-22%	1	-4	.	3
CCOC(=O)c1c(N)c2cc([N+](=O)[O-])cnc2n1C	13%	-3	8	-1	2
CCOC(=O)c1cc(CC)sc1/N=C/C1C(=O)CC(C)(C)CC1=O	-3%	-3	-75*	3	-25
CCCN(CC(=O)Nc1ccccc1OC)C(=O)Cn1c(=O)oc2ccccc21	-21%	11	-17	.	4
COc1ccc(C(=O)Nc2ccc(-n3nncc3-c3ccc(OC)c(OC)c3)cc2)cc1	-1%	.	.	.	.
CCCCSc1nc2c([nH]1)c(=S)n(C)c(=O)n2C	-7%	1	8	.	-36
CCCC[C@H](NC(=O)[C@@H]1CCCN1C(=O)[C@H]1CCCN1C(=O)[C@H](Cc1ccccc1)NC(=O)[C@@H](Cc1c[nH]c2ccccc12)NC(=O)[C@H](C)NC(=O)[C@H](CCCN=C(N)N)NC(=O)OC(C)(C)C)C(N)=O	.	.	.	4	.
COc1ccc(CN2CCN(Cc3ccc4ccccc4c3)CC2)cc1OC	-2%	-20	-88*	0	-12
O=C(c1ccc2nccnc2c1)N1CCN(Cc2ccc3c(c2)OCO3)CC1	-17%	1	-87*	2	-3
